GIRK2 act: GIRK2 channel activators by thallium flux. P48051. HEK293 GIRK2/NPY4 cells, thallium flux fluorescence. activation (% efficacy), % for hits at 37.5 µM. 34,000 tested, under 10 active. AID 1259324;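 active = primary screen hit, no activity in plain HEK293 cells, and in GIRK2-only cells above 5% efficacy rising with concentration; inactive = the rest, including fluorescent compounds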;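 note: efficacy is normalized control-subtracted fluorescence 15 s after thallium addition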
Target sequence (P48051 whole entry, looked up): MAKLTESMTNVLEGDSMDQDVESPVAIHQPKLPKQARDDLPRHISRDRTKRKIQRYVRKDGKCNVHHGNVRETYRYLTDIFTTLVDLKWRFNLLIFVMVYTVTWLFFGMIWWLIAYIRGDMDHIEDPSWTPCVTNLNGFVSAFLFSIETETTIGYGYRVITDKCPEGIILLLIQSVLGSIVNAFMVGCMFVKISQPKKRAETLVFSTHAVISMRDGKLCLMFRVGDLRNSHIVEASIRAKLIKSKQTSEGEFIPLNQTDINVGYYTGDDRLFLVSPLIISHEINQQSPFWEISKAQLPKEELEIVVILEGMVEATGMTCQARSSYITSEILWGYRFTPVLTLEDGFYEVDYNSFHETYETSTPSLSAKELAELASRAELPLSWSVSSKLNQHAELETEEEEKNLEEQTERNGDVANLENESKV
GluA2 TARP mod: GluA2-stargazin AMPA receptor complex modulation | HEK293 GluA2+stargazin, membrane potential dye (FDSS), glutamate EC50; hits were called plate by plate, in both directions | calls only at 30 µM | 40,000 compounds, 3.5% hits | AID 1259245;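 active = any of four per-well response measures lying three or more SD from its plate-wide compound average, in either direction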
Active calls of the source: *; i = inactive; nt = no result given; + = active, no number; [ ] = another dose, or the depositor's remark. Many of the other results were omitted from the sample, so hits are more common in it than they were.

SMILES | GIRK2 act | GluA2 TARP mod
CCOc1cc(-c2cc(C(=O)O)c3[nH]c(C)nc3n2)ccc1O | i | i
COCCN1CCC(CNS(=O)(=O)c2cc(F)ccc2F)CC1 | i | i
O=C(NCC#CCN1CCc2ccccc2C1)Nc1ccccc1C(F)(F)F | i | i
Cc1cc(C)c2c(n1)nn1c(NC(C)c3ccccc3)cc(C)nc21 (centres undefined) | i | i
CC(C)(C)n1nc2c(c1-n1cccc1)CN(C(=O)c1cccs1)C2 | i | i
CCN(C1CCCCC1)S(=O)(=O)c1ccc(C(=O)Nc2ncnc3sccc23)cc1 | i | +
COc1cc(S(=O)(=O)Nc2cc(Cl)ccc2O)c(OC)cc1Cl | i | +
O=C(CSc1nc(=O)n(CCO)c2c1CCC2)Nc1ccc(F)c([N+](=O)[O-])c1 | i | +
C=CCN1CC(c2nc3ccccc3n2Cc2c(F)cccc2Cl)CC1=O (centres undefined) | nt | i
Cc1cccc(Nc2ccc(N3CCN(C(=O)C4CCCO4)CC3)nn2)n1 (centres undefined) | i | nt
O=C(CSc1ccc(-c2ccc3ccccc3c2)nn1)NCc1ccc2c(c1)OCO2 | i | i
O=c1ccc(-c2cccs2)nn1CCCNS(=O)(=O)c1ccc(Cl)c(Cl)c1 | i | i
Cc1cc(C)c(-c2ccc(SCC(=O)NCc3ccc4c(c3)OCO4)nn2)cc1C | i | +
O=C(CSc1nc(=O)n(CC2CCCO2)c2c1CCCC2)NCc1ccc(F)cc1 (centres undefined) | i | i
COc1cccc(N2CC(c3nc4ccccc4n3Cc3ccccc3Cl)CC2=O)c1 (centres undefined) | nt | +
CC(C)(C)N1CC(c2nc3ccccc3n2Cc2c(F)cccc2Cl)CC1=O (centres undefined) | nt | +
COc1cc(C(C)=O)ccc1OCC(=O)Nc1ccc(-c2cn3ccsc3n2)cc1 | i | i
O=C(NCCC(c1ccccc1)c1ccccc1)C(=O)Nc1ccccc1F | i | i
CC(Oc1ccccc1)C(=O)N1CCN(c2ncnc3c2nnn3C)CC1 (centres undefined) | i | nt
COc1ccc(Cl)cc1S(=O)(=O)NCCOc1ccc(-c2ccccc2)nn1 | i | i
O=c1c(O)c(-c2ccccc2)oc2ccccc12 | nt | i
Cc1ccc(-n2nc3c(c2-n2cccc2)CN(C(=O)c2ccno2)C3)cc1C | i | i
COc1ccc(-n2nnc3c(N4CCN(C(=O)COc5ccc6ccccc6c5)CC4)ncnc32)cc1 | nt | i
CCOc1ccc(S(=O)(=O)NCCOc2ccc(-c3ccccc3)nn2)cc1 | i | +
O=C(CCN1C(=O)c2ccccc2S1(=O)=O)Nc1ccc(S(=O)(=O)Nc2nccs2)cc1 | i | i
SMILES | GIRK2 act | GluA2 TARP mod
COc1cccc2c1OC1(CCN(C)CC1)N1N=C(c3ccc4c(c3)OCO4)CC21 (centres undefined) | i | i
O=C(Cn1cc(-c2nnc(-c3ccccc3)o2)c2ccccc21)NC1CCCCC1 | i | i
Cc1ccc(-n2nc3c(c2-n2cccc2)CN(C(=O)c2ccsc2)C3)cc1 | i | +
O=c1nc(SCc2ccc(Br)cc2)c2c(n1CC1CCCO1)CCCC2 (centres undefined) | i | +
CC(C)CCn1c(C2CC(=O)N(Cc3ccc(F)cc3)C2)nc2ccccc21 (centres undefined) | nt | i
Cc1c(C(=O)N(C)CCC#N)c(C(F)(F)F)nn1C1CCN(C(C)C)CC1 | i | i
O=C1CC(c2nc3ccccc3n2Cc2c(F)cccc2Cl)CN1Cc1ccccc1 (centres undefined) | nt | +
CCc1nnc(NS(=O)(=O)c2ccc(NC(=O)c3ccc(Cl)s3)cc2)s1 | nt | i
CCN(CC)c1cc(C)nc(Nc2ccc(NC(=O)C(C)(C)C)cc2)n1 | i | +
COC(=O)c1ccc2c(=O)n(CC(C)c3ccccc3)c(=S)[nH]c2c1 (centres undefined) | i | i
Cc1ccc2nc3c(cc(C(=O)N4CCCCCC4)n3Cc3ccccc3)c(=O)n2c1 | nt | i
Cc1ccc(-c2noc(CSc3nc4cc5c(cc4c(=O)n3C3CC3)OCO5)n2)cc1 | i | i
O=C1CC(c2nc3ccccc3n2Cc2ccc(F)cc2)CN1Cc1ccccc1 (centres undefined) | nt | +
COc1ccc(-c2nnc3ccc(OCCNC(=O)Nc4ccc(Cl)cc4)nn23)cc1 | i | i
CCOc1ccc(C(C)C)cc1S(=O)(=O)NCCOc1ccc(-c2ccccc2)nn1 | i | +
Cc1cc(-c2nnc(NC(=O)c3ccc(S(=O)(=O)N(C)C)cc3)o2)nn1C | i | +
Cc1ccc(-n2nc3c(c2-n2cccc2)CN(C(=O)c2cnccn2)C3)cc1C | 100.0%* | i
Cc1cc(OCCCC(=O)O)cc(C)c1Cl | nt | i
CCOc1ccccc1C(=O)NC1CC(=O)N(c2ccc(C)cc2)C1 (centres undefined) | nt | i
Cc1nc(C)c(C(=O)N2CCN(c3nc4c(C)c(C)ccc4s3)CC2)s1 | i | i
O=C(CSc1ncnc2[nH]ncc12)c1ccc(F)c(F)c1 | nt | i
COc1cc(/C=C2\SC(=S)N(c3ccccc3Br)C2=O)ccc1O | nt | +
Cc1cc(=O)[nH]c(-n2nc(C)c(CCC(=O)NC(C)CCc3ccccc3)c2C)n1 (centres undefined) | i | i
COc1ccccc1NC(=O)N1CCC(CNS(=O)(=O)c2ccc(OC)c(OC)c2)CC1 | i | nt
Cc1cc(C)n(-c2nc3c(c(=O)n2CC(=O)NCc2ccco2)CCCC3)n1 | i | +
SMILES | GIRK2 act | GluA2 TARP mod
CCOC(=O)Cn1c(=O)c2c(nc3n2CCCN3c2ccc(OCC)cc2)n(C)c1=O | nt | i
O=C(Nc1ccc(-c2cn3ccsc3n2)cc1)NC1CCCCC1 | i | +
CCC(C(=O)NCCOc1ccc2nnc(-c3ccc(OC)cc3)n2n1)c1ccccc1 (centres undefined) | i | i
O=C(CC1CCCC1)OCc1cc(-c2ccc(F)cc2)on1 | i | i
COc1ccc(S(=O)(=O)NCCOc2ccc(-c3ccc(F)cc3)nn2)cc1F | i | +
O=C(COc1ccc2c(c1)OCO2)N1CCN(c2ccc3nncn3n2)CC1 | i | i
COC(=O)c1sccc1S(=O)(=O)N1CCN(c2cccc(Cl)c2)CC1 | nt | i
COc1cc(/C=C2\SC(=S)N(c3cccc(C)c3C)C2=O)cc(OC)c1OC | nt | +
COc1ccc(-c2nnc3ccc(OCCNC(=O)Nc4ccc(F)cc4)nn23)cc1 | i | +
Cc1nc(C)c(C(=O)N2CCN(c3ccc(N(C)C)nn3)CC2)s1 | i | +
COc1ccc(-c2nnc3ccc(OCCNC(=O)NCc4ccccc4)nn23)cc1 | i | +
O=C(Nc1ccc2ncsc2c1)c1cccc([N+](=O)[O-])c1 | i | +
COc1cccc(-n2nnc3c(N4CCN(C(=O)COc5ccc(C(C)C)cc5)CC4)ncnc32)c1 | nt | i
Cc1cc(C)n(-c2nc3c(c(=O)n2CC(=O)N(C)c2ccccc2)CCC3)n1 | i | i
O=C(NCC(O)c1ccsc1)c1cnccn1 (centres undefined) | i | i
CCOc1ccc(NC(=O)C(=O)c2cn(CC(=O)N3CCOCC3)c3ccccc23)cc1 | nt | i
CC(C)(C)N1CC(c2nc3ccccc3n2Cc2ccc(Cl)cc2)CC1=O (centres undefined) | nt | i
CS(=O)(=O)Nc1ccccc1-c1nc2ccccc2[nH]c1=O | nt | i
